{"source": "PubChem BioAssay (EPA / NIEHS)", "note": "Results filed as inconclusive are left out. The source made the active and inactive calls. Rule for the calls: active = hit-call score of the fitted dose curve at least 0.9, where 1 is the maximum; inconclusive = response in the unintended direction; inactive = score below 0.9."}
{"molecular_target": "guinea pig Leukotriene D4 Receptor (LTD4), CYSLTR1 (gene 100135514) (UniProt Q2NNR5)", "sequence (Q2NNR5 whole entry, looked up)": "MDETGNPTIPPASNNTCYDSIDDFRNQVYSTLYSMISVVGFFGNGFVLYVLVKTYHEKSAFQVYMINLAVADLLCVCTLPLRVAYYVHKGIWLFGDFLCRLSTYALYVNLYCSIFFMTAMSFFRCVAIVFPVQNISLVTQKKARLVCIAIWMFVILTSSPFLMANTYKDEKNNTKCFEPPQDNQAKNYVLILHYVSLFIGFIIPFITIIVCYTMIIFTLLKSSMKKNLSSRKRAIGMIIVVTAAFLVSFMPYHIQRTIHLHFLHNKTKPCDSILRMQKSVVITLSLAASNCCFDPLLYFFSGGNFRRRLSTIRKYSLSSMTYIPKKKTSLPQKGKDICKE", "test": "NVS_GPCR_gLTD4: NovaScreen (NVS) G Protein-Coupled Receptor Assay for guinea pig Leukotriene D4 Receptor (LTD4) (AID 2283248)", "outline": "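Radioligand displacement on guinea pig lung membranes, 1 h incubation, filtration and scintillation counting; DMSO as negative control. Duplicate 25 uM primary screen, then singleton concentration-response up to 50 uM.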"}
{"smiles": "CCCCCCCC=O", "AC50": "0.613 µM (active)"}
{"smiles": "COc1cc(-c2nc(NC(=O)c3cc4cc(C)cc(C)c4n3CC(=O)O)sc2CCC2CCCCC2)c(OC)cc1Cl", "outcome": "inactive"}
{"smiles": "CCCCC(CC)COC(=O)CC(C(=O)OCC(CC)CCCC)S(=O)(=O)O", "note": "(stereo not given)", "AC50": "16.1 µM (active)"}
{"molecular_target": "human Serotonin, 5-Hydroxytryptamine Receptor 2A (5HT2A), HTR2A (gene 3356) (UniProt P28223)", "sequence (P28223 whole entry, looked up)": "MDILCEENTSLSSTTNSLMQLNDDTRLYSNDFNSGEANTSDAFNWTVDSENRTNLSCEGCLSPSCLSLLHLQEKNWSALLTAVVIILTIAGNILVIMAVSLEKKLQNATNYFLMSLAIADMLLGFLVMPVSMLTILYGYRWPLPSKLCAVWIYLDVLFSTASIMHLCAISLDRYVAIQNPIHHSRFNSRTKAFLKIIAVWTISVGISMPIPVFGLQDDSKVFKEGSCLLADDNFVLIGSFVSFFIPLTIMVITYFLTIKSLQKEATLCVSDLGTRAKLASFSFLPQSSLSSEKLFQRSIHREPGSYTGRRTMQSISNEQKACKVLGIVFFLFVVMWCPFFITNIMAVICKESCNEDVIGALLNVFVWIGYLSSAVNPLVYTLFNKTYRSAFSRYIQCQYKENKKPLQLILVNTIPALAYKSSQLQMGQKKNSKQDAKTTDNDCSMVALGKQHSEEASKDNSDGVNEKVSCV", "test": "NVS_GPCR_h5HT2A: NovaScreen (NVS) G Protein-Coupled Receptor Assay for human Serotonin, 5-Hydroxytryptamine Receptor 2A (5HT2A) (AID 2283249)", "outline": "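Human cortex membranes, cell-free radioligand binding; filter-based scintillation read 1.5 h after dosing. Duplicate screen at 25 uM first; displacement of specific binding (loss of signal) versus DMSO.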"}
{"smiles": "Oc1ccc2c(c1)OC[C@@H](N1CCC(O)(c3ccc(F)cc3)CC1)[C@H]2O", "outcome": "inactive"}
{"smiles": "NC(=O)Cn1c(=O)cc(CCN2CCN(c3nccc4sccc34)CC2)c2ccc(F)cc21", "AC50": "0.00229 µM (active)"}
{"smiles": "CCCCC(CC)COC(=O)CC(C(=O)OCC(CC)CCCC)S(=O)(=O)O", "note": "(stereo not given)", "outcome": "inactive"}
{"tested_on": "guinea pig Muscarinic, Peripheral (Mperiperal) Receptor, Non-selective Binding, gene 100379235", "test": "NVS_GPCR_gMPeripheral_NonSelective: NovaScreen (NVS) G Protein-Coupled Receptor Assay for guinea pig Muscarinic, Peripheral (Mperiperal) Receptor, Non-selective Binding (AID 2283250)", "method": "NVS_GPCR_gMPeripheral_NonSelective is a biochemical, single-readout assay that uses extracted gene-proteins from Guinea pig bladder membranes in a tissue-based cell-free assay. Measurements were taken 1 hour after chemical dosing in a 48-well plate.NVS_GPCR_gMPeripheral_NonSelective is one of one assay component(s) measured or calculated from the NVS_GPCR_gMPeripheral_NonSelective assay. It is designed to make measurements of radioligand binding, a form of binding reporter, as detected with scintillation counting signals by Filter-based radiodetection technology.Data from the assay component NVS_GPCR_gMPeripheral_NonSelective was analyzed into 1 assay endpoint. This assay endpoint, NVS_GPCR_gMPeripheral_NonSelective, was analyzed in the positive analysis fitting direction relative to DMSO as the negative control and baseline of activity. Using a type of binding reporter, loss-of-signal activity can be used to understand changes in the binding as they relate to the gene Chrm3. Furthermore, this assay endpoint can be referred to as a primary readout, because the performed assay has only produced 1 assay endpoint. To generalize the intended target to other relatable targets, this assay endpoint is annotated to the gpcr intended target family, where the subfamily is rhodopsin-like receptor.\nBinding assays used specific radioligands (tritiated, iodinated) with non-radioactive competitive displacement ligands in agonist or antagonist protocols (as indicated) and various reference compounds and inhibitors to titrate specific binding to receptors and transporters. Most enzyme assays (CYPs, kinases, phosphatases, proteases, HDACs) used recombinant protein and specific substrates (fluorescence mostly, some colorimetric and radioactive) and inhibitors, followed by a biochemical separation of substrate and product. All assays for the biochemical HTS were initially run in duplicate at a single concentration (10 uM for CYP450 assays and 25 uM for all others). Assay-chemical combinations meeting a pre-defined threshold (e.g., 30% inhibition and other criteria defined below) were then run in singleton concentration-response format with maximum concentration of 20 uM for CYPs and 50 uM for all others. Each assay was run with positive and negative controls, and concurrent controls on every plate. The follow-up (secondary) screen tested active chemical-pairs in concentration series, as well as a few additional assays not tested in the primary screen, some selected negative inactives, and several cases re-run in the concentration series for confirmatory purposes."}
{"smiles": "Cc1nc(-c2ccc3c(c2)CCN(CCC2CCC(NC(=O)/C=C/c4ccc(F)cc4)CC2)CC3)no1", "note": "(stereo not given)", "AC50": "0.483 µM (active)"}
{"smiles": "COc1ccc2c(c1)c(CC(=O)O)c(C)n2C(=O)c1ccc(Cl)cc1", "outcome": "inactive"}
{"smiles": "CCOC(=O)CCC(=O)OCC", "outcome": "inactive"}
{"smiles": "NC(=O)Cn1c(=O)cc(CCN2CCN(c3nccc4sccc34)CC2)c2ccc(F)cc21", "outcome": "inactive"}
{"smiles": "CN1CCN(Cc2cc(-c3ccc4[nH]c(=O)oc4c3)co2)[C@@H](c2ccc(F)cc2)C1", "outcome": "inactive"}
{"smiles": "CNCc1cc(F)ccc1Oc1ccc(Cl)c(Cl)c1", "AC50": "25 µM (active)"}
{"smiles": "CCCCC(CC)COC(=O)CC(C(=O)OCC(CC)CCCC)S(=O)(=O)O", "note": "(stereo not given)", "AC50": "25 µM (active)"}
{"smiles": "COc1ccc(S(=O)(=O)N2C(=O)[C@@](c3ccccc3OC)(N3C[C@H](O)C[C@H]3C(=O)N(C)C)c3cc(Cl)ccc32)c(OC)c1", "AC50": "13.8 µM (active)"}
{"molecular_target": "human Serotonin, 5-Hydroxytryptamine Receptor 5A (5HT5A), HTR5A (gene 3361) (UniProt P47898)", "sequence (P47898 whole entry, looked up)": "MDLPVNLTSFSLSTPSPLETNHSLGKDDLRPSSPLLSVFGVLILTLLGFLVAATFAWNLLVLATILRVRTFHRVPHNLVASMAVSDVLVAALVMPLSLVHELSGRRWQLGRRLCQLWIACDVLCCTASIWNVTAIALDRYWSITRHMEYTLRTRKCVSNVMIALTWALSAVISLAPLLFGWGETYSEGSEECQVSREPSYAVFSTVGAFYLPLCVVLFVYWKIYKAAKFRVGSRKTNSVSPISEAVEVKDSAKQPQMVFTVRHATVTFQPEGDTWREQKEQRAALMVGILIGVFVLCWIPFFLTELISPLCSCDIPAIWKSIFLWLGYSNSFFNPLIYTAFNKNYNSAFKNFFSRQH", "test": "NVS_GPCR_h5HT5A: NovaScreen (NVS) G Protein-Coupled Receptor Assay for human Serotonin, 5-Hydroxytryptamine Receptor 5A (5HT5A) (AID 2283251)", "outline": "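Cell-free radioligand displacement binding on HEK293-derived membrane protein, 1 h incubation, filter-based scintillation counting. Primary screen in duplicate at 25 uM, actives followed in concentration series; loss of signal fitted versus DMSO.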"}
{"smiles": "NC(=O)Cn1c(=O)cc(CCN2CCN(c3nccc4sccc34)CC2)c2ccc(F)cc21", "AC50": "0.834 µM (active)"}
{"smiles": "CN1CCN(Cc2cc(-c3ccc4[nH]c(=O)oc4c3)co2)[C@@H](c2ccc(F)cc2)C1", "AC50": "9.14 µM (active)"}
{"smiles": "COc1cc(-c2nc(NC(=O)c3cc4cc(C)cc(C)c4n3CC(=O)O)sc2CCC2CCCCC2)c(OC)cc1Cl", "outcome": "inactive"}
{"smiles": "CCCCC(CC)COC(=O)CC(C(=O)OCC(CC)CCCC)S(=O)(=O)O", "note": "(stereo not given)", "AC50": "7.45 µM (active)"}
{"smiles": "Nc1nc(N)c2nc(CNc3ccc(C(=O)N[C@@H](CCC(=O)O)C(=O)O)cc3)cnc2n1", "AC50": "6.28 µM (active)"}
{"molecular_target": "guinea pig Opioid, Kappa 1 Receptor (OpiateK), OPRK1 (gene 100135587) (UniProt P41144)", "sequence (P41144 whole entry, looked up)": "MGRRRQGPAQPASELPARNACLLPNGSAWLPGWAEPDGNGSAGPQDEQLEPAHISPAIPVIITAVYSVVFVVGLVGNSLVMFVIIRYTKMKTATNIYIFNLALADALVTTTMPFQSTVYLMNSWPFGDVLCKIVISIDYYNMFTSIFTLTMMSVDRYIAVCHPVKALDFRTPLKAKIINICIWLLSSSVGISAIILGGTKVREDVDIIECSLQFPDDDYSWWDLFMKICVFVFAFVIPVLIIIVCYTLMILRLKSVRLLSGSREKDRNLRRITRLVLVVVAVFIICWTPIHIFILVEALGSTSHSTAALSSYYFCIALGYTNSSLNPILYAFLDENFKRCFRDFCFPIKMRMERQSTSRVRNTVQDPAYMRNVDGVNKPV", "test": "NVS_GPCR_gOpiateK: NovaScreen (NVS) G Protein-Coupled Receptor Assay for guinea pig Opioid, Kappa 1 Receptor (OpiateK) (AID 2283252);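 note: active means reduced radioligand binding relative to DMSO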", "outline": "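Signal is scintillation counts of filter-trapped radioligand bound to guinea pig cerebellar membrane receptor, measured 2 hours post-dosing. Activity is loss of binding versus DMSO, first at 25 uM in duplicate, then as concentration series for actives.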"}
{"smiles": "Cc1nc(-c2ccc3c(c2)CCN(CCC2CCC(NC(=O)/C=C/c4ccc(F)cc4)CC2)CC3)no1", "note": "(stereo not given)", "AC50": "0.262 µM (active)"}
{"smiles": "COCCOC[C@H](CC1(C(=O)NC2CCC(C(=O)O)CC2)CCCC1)C(=O)Oc1ccc2c(c1)CCC2", "note": "(stereo not given in full)", "outcome": "inactive"}
{"smiles": "COc1cc(S(=O)(=O)O)c(C)cc1N=Nc1c(O)ccc2cc(S(=O)(=O)O)ccc12", "outcome": "inactive"}
{"smiles": "CCc1c(C(=O)NN2CCCCC2)nn(-c2ccc(Cl)cc2Cl)c1-c1ccc(Br)cc1", "AC50": "9.97 µM (active)"}
{"smiles": "CN1CCN(Cc2cc(-c3ccc4[nH]c(=O)oc4c3)co2)[C@@H](c2ccc(F)cc2)C1", "outcome": "inactive"}
{"smiles": "CNCc1cc(F)ccc1Oc1ccc(Cl)c(Cl)c1", "AC50": "12.7 µM (active)"}
{"molecular_target": "human Serotonin, 5-Hydroxytryptamine Receptor 6 (5HT6), HTR6 (gene 3362) (UniProt P50406)", "sequence (P50406 whole entry, looked up)": "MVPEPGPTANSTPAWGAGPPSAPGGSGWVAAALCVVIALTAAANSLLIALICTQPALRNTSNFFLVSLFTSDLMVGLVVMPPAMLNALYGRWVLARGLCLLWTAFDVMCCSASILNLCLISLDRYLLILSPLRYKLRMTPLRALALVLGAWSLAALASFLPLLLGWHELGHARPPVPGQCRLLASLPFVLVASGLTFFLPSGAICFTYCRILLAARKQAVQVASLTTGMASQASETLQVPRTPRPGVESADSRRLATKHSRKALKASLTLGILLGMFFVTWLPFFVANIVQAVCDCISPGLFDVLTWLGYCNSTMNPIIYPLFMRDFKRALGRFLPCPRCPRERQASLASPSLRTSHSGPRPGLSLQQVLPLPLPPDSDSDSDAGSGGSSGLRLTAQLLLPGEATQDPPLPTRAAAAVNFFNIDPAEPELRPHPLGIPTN", "test": "NVS_GPCR_h5HT6: NovaScreen (NVS) G Protein-Coupled Receptor Assay for human Serotonin, 5-Hydroxytryptamine Receptor 6 (5HT6) (AID 2283253)", "outline": "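Radioligand binding to 5HT6 in HEK293-derived membranes, cell-free, 1 h after dosing; bound ligand measured by filter-based scintillation counting. Primary screen in duplicate at 25 uM; actives retested in concentration series.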"}
{"smiles": "Oc1ccc2c(c1)OC[C@@H](N1CCC(O)(c3ccc(F)cc3)CC1)[C@H]2O", "outcome": "inactive"}
{"smiles": "Nc1ccc(S(=O)(=O)c2ccc(N)cc2)cc1", "AC50": "1.2 µM (active)"}
{"smiles": "NC(=O)Cn1c(=O)cc(CCN2CCN(c3nccc4sccc34)CC2)c2ccc(F)cc21", "AC50": "0.214 µM (active)"}
{"smiles": "NS(=O)(=O)c1cc2c(cc1Cl)NCNS2(=O)=O", "outcome": "inactive"}
{"smiles": "CN1CCN(Cc2cc(-c3ccc4[nH]c(=O)oc4c3)co2)[C@@H](c2ccc(F)cc2)C1", "AC50": "2.5 µM (active)"}
{"smiles": "NCCO", "outcome": "inactive"}
{"smiles": "CCCCC(CC)COC(=O)CC(C(=O)OCC(CC)CCCC)S(=O)(=O)O", "note": "(stereo not given)", "AC50": "36.6 µM (active)"}
{"molecular_target": "human Adenosine A1 Receptor (AdoRA1), ADORA1 (gene 134) (UniProt P30542)", "sequence (P30542 whole entry, looked up)": "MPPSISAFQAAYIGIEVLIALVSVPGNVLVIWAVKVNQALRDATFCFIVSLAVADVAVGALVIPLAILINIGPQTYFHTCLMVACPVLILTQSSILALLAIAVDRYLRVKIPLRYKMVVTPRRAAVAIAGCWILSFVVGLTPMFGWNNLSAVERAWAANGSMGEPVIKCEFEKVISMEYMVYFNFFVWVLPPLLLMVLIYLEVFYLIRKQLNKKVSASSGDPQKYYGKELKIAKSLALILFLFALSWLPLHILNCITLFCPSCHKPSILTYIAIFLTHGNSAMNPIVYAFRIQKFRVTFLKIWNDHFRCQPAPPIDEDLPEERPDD", "test": "NVS_GPCR_hAdoRA1: NovaScreen (NVS) G Protein-Coupled Receptor Assay for human Adenosine A1 Receptor (AdoRA1) (AID 2283254)", "outline": "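Radioligand binding was run on human cortical membranes, cell-free, with filter-based scintillation counting 1 h after dosing. The primary screen was duplicate at 25 uM, followed by concentration series. Signal loss versus DMSO was fitted positive-direction.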"}
{"smiles": "Nc1ccc2c(c1)C(=O)c1ccccc1C2=O", "AC50": "6.52 µM (active)"}
{"smiles": "C=CCOC(=O)c1ccccc1C(=O)OCC=C", "outcome": "inactive"}
{"smiles": "O=c1c(O)c(-c2ccc(O)c(O)c2)oc2cc(O)cc(O)c12", "outcome": "inactive"}
{"smiles": "Oc1ccc2c(c1)OC[C@@H](N1CCC(O)(c3ccc(F)cc3)CC1)[C@H]2O", "outcome": "inactive"}
{"smiles": "O=C(N[C@@H](Cc1ccccc1)[C@@H](O)C(=O)N1C[C@@H](O)[C@@H](O)C1)c1cc2cc(Cl)ccc2[nH]1", "AC50": "16 µM (active)"}
{"smiles": "CCOC(=O)CCC(=O)OCC", "outcome": "inactive"}
{"smiles": "CCCCC(CC)COC(=O)CC(C(=O)OCC(CC)CCCC)S(=O)(=O)O", "note": "(stereo not given)", "AC50": "20.7 µM (active)"}
{"molecular_target": "human Serotonin, 5-Hydroxytryptamine Receptor 7 (5HT7), HTR7 (gene 3363) (UniProt P34969)", "sequence (P34969 whole entry, looked up)": "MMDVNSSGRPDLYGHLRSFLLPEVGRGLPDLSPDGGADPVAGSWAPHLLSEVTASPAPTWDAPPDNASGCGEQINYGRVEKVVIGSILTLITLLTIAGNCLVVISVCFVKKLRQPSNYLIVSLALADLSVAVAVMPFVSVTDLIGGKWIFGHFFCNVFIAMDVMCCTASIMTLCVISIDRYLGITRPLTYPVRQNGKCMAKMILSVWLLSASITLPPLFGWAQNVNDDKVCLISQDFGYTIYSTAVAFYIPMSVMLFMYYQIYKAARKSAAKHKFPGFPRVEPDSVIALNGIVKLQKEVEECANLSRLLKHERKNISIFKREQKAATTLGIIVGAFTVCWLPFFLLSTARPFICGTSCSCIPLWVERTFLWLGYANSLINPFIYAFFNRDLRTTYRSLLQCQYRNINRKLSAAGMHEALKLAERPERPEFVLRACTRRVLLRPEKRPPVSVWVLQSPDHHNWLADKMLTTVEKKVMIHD", "test": "NVS_GPCR_h5HT7: NovaScreen (NVS) G Protein-Coupled Receptor Assay for human Serotonin, 5-Hydroxytryptamine Receptor 7 (5HT7) (AID 2283255);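 note: hits reduce specific radioligand binding relative to DMSO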", "outline": "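Radioligand displacement on membranes from CHO cells expressing human 5HT7, 1 h incubation, filter-based scintillation counting. Primary screen used a single 25 uM concentration in duplicate; actives were followed up in concentration series.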"}
{"smiles": "COc1cc(S(=O)(=O)O)c(C)cc1N=Nc1c(O)ccc2cc(S(=O)(=O)O)ccc12", "AC50": "14.8 µM (active)"}
{"smiles": "CC(C)c1ccc(C(=O)N=C(N)N)cc1S(C)(=O)=O", "AC50": "8.17 µM (active)"}
{"smiles": "CCOC(=O)CCC(=O)OCC", "outcome": "inactive"}
{"smiles": "NC(=O)Cn1c(=O)cc(CCN2CCN(c3nccc4sccc34)CC2)c2ccc(F)cc21", "AC50": "0.0155 µM (active)"}
{"smiles": "CN1CCN(Cc2cc(-c3ccc4[nH]c(=O)oc4c3)co2)[C@@H](c2ccc(F)cc2)C1", "AC50": "15.6 µM (active)"}
{"smiles": "CCCCC(CC)COC(=O)CC(C(=O)OCC(CC)CCCC)S(=O)(=O)O", "note": "(stereo not given)", "AC50": "6.08 µM (active)"}
{"molecular_target": "human Adenosine A2a Receptor (AdoRA2a), ADORA2A (gene 135) (UniProt P29274)", "sequence (P29274 whole entry, looked up)": "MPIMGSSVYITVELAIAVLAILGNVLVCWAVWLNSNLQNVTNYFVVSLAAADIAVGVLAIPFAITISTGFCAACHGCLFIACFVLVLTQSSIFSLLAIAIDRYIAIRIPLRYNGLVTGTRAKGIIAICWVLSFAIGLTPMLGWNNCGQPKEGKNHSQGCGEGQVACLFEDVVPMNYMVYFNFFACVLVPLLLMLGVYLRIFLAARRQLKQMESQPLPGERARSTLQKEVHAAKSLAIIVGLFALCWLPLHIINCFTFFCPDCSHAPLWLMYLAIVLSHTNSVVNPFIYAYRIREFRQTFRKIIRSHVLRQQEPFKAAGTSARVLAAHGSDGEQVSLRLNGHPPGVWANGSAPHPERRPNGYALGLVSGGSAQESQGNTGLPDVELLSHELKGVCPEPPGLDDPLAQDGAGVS", "test": "NVS_GPCR_hAdoRA2a: NovaScreen (NVS) G Protein-Coupled Receptor Assay for human Adenosine A2a Receptor (AdoRA2a) (AID 2283256)", "outline": "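Radioligand displacement on HEK293-derived membrane protein, cell-free; filter-based scintillation counting 1.5 hours after dosing, loss of signal vs DMSO. Single-point duplicate screen at 25 uM, actives retested in concentration series.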"}
{"smiles": "CCOc1ccc2c(c1)C(C)=CC(C)(C)N2", "outcome": "inactive"}
{"smiles": "O=c1c(O)c(-c2ccc(O)c(O)c2)oc2cc(O)cc(O)c12", "AC50": "11.8 µM (active)"}
{"smiles": "Nc1ccccc1N", "AC50": "0.975 µM (active)"}
{"smiles": "CCOC(=O)CCC(=O)OCC", "outcome": "inactive"}
{"smiles": "CCCCC(CC)COC(=O)CC(C(=O)OCC(CC)CCCC)S(=O)(=O)O", "note": "(stereo not given)", "AC50": "25 µM (active)"}
